# PMC5540273 (PLoS ONE, 2017)
# Like-named read-outs stand apart in the source and are kept apart here.
# Legend:
# FGR = conditions: concentration: 1 μM, replicates: in singlicate; n = 1
# FLT1 = conditions: concentration: 1 μM, replicates: in singlicate; n = 1
# FLT3-autoinhibited = conditions: concentration: 1 μM, replicates: in singlicate; n = 1
# FLT3 = conditions: concentration: 1 μM, replicates: in singlicate; n = 1
# FLT4 = conditions: concentration: 1 μM, replicates: in singlicate; n = 1
# FRK = conditions: concentration: 1 μM, replicates: in singlicate; n = 1
# FYN = conditions: concentration: 1 μM, replicates: in singlicate; n = 1
# GAK = conditions: concentration: 1 μM, replicates: in singlicate; n = 1
# GCN2(Kin.Dom.2,S808G) = system: T1, GCN2(Kin.Dom.2,S808G); conditions: concentration: 1 μM, replicates: in singlicate; n = 1
# T1 construct: gene EIF2AK4
# GRK1 = conditions: concentration: 1 μM, replicates: in singlicate; n = 1
# GRK2 = system: T2, GRK2; conditions: concentration: 1 μM, replicates: in singlicate; n = 1
# T2 construct: gene ADRBK1
# GRK3 = system: T3, GRK3; conditions: concentration: 1 μM, replicates: in singlicate; n = 1
# T3 construct: gene ADRBK2
# GRK4 = conditions: concentration: 1 μM, replicates: in singlicate; n = 1
# GRK7 = conditions: concentration: 1 μM, replicates: in singlicate; n = 1
# GSK3A = conditions: concentration: 1 μM, replicates: in singlicate; n = 1
# GSK3B = conditions: n = 1
# HASPIN = system: T4, HASPIN; conditions: concentration: 1 μM, replicates: in singlicate; n = 1
# T4 construct: gene GSG2
# HCK = conditions: concentration: 1 μM, replicates: in singlicate; n = 1
# HIPK1 = conditions: concentration: 1 μM, replicates: in singlicate; n = 1
# HIPK2 = conditions: concentration: 1 μM, replicates: in singlicate; n = 1
# [1] = concentration: 1 μM, replicates: in singlicate
# 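Note: KINOMEscan kinase panel screen.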
smiles,measurement,setting,value
O=C(Nc1n[nH]c2nc(-c3ccccc3)c(Br)cc12)C1CC1 [SB-708998],%Inh,FGR,8%
same,%Inh,FLT1,25%
same,%Inh,FLT3-autoinhibited,8%
same,%Inh,FLT3,1%
same,%Inh,FLT4,26%
same,%Inh,FRK,0%
same,%Inh,FYN,26%
same,%Inh,GAK,11%
same,%Inh,"GCN2(Kin.Dom.2,S808G)",0%
same,%Inh,GRK1,0%
same,%Inh,GRK2,12%
same,%Inh,GRK3,0%
same,%Inh,GRK4,14%
same,%Inh,GRK7,0%
same,%Inh,GSK3A,90.3%
same,%Inh,GSK3B; 1 µM,15%
same,%Inh,HASPIN,0%
same,%Inh,HCK,0%
same,%Inh,HIPK1,0%
same,%Inh,HIPK2,0%
O=C(NCc1cccs1)c1cc(C(=O)c2c(Cl)cccc2Cl)c[nH]1 [GW823670],%Inh,FGR,7%
same,%Inh,FLT1,2%
same,%Inh,FLT3-autoinhibited,0%
same,%Inh,FLT3,2%
same,%Inh,FLT4,2%
same,%Inh,FRK,0%
same,%Inh,FYN,0%
same,%Inh,GAK,0%
same,%Inh,"GCN2(Kin.Dom.2,S808G)",8%
same,%Inh,GRK1,0%
same,%Inh,GRK2,16%
same,%Inh,GRK3,25%
same,%Inh,GRK4,8%
same,%Inh,GRK7,0%
same,%Inh,GSK3A,0%
same,%Inh,GSK3B; [1],0%
same,%Inh,HASPIN,0%
same,%Inh,HCK,25%
same,%Inh,HIPK1,17%
same,%Inh,HIPK2,0%
Cc1cccc(-c2cc(-c3c[nH]nc3-c3ccccn3)ccn2)c1 [GW679395],%Inh,FGR,36%
same,%Inh,FLT1,13%
same,%Inh,FLT3-autoinhibited,0%
same,%Inh,FLT3,0%
same,%Inh,FLT4,0%
same,%Inh,FRK,15%
same,%Inh,FYN,16%
same,%Inh,GAK,82%
same,%Inh,"GCN2(Kin.Dom.2,S808G)",0%
same,%Inh,GRK1,3%
same,%Inh,GRK2,0%
same,%Inh,GRK3,39%
same,%Inh,GRK4,0%
same,%Inh,GRK7,0%
same,%Inh,GSK3A,17%
same,%Inh,GSK3B; [1],7%
same,%Inh,HASPIN,25%
same,%Inh,HCK,0%
same,%Inh,HIPK1,0%
same,%Inh,HIPK2,0%
Fc1cccc(CSc2nnc(-c3ccc4c(c3)CCO4)o2)c1,%Inh,FGR,0%
same,%Inh,FLT1,0%
same,%Inh,FLT3-autoinhibited,23%
same,%Inh,FLT3,0%
same,%Inh,FLT4,15%
same,%Inh,FRK,15%
same,%Inh,FYN,3%
same,%Inh,GAK,3%
same,%Inh,"GCN2(Kin.Dom.2,S808G)",4%
same,%Inh,GRK1,7%
same,%Inh,GRK2,35%
same,%Inh,GRK3,10%
same,%Inh,GRK4,0%
same,%Inh,GRK7,19%
same,%Inh,GSK3A,64%
same,%Inh,GSK3B; 1 µM,37%
same,%Inh,HASPIN,20%
same,%Inh,HCK,1%
same,%Inh,HIPK1,18%
same,%Inh,HIPK2,30%
O=C(Nc1n[nH]c2nc(-c3ccccc3)c(Cl)cc12)C1CC1 [SB-734909],%Inh,FGR,13%
same,%Inh,FLT1,9%
same,%Inh,FLT3-autoinhibited,16%
same,%Inh,FLT3,2%
same,%Inh,FLT4,0%
same,%Inh,FRK,0%
same,%Inh,FYN,0%
same,%Inh,GAK,0%
same,%Inh,"GCN2(Kin.Dom.2,S808G)",0%
same,%Inh,GRK1,37%
same,%Inh,GRK2,0%
same,%Inh,GRK3,83%
same,%Inh,GRK4,17%
same,%Inh,GRK7,0%
same,%Inh,GSK3A,90.6%
same,%Inh,GSK3B; 1 µM,56%
same,%Inh,HASPIN,0%
same,%Inh,HCK,0%
same,%Inh,HIPK1,20%
same,%Inh,HIPK2,0%
COc1cc2ncn(-c3cc(OCCCc4ccccc4)c(C(N)=O)s3)c2cc1OC [GSK205189],%Inh,FGR,21%
same,%Inh,FLT1,23%
same,%Inh,FLT3-autoinhibited,0%
same,%Inh,FLT3,5%
same,%Inh,FLT4,0%
same,%Inh,FRK,0%
same,%Inh,FYN,24%
same,%Inh,GAK,66%
same,%Inh,"GCN2(Kin.Dom.2,S808G)",0%
same,%Inh,GRK1,5%
same,%Inh,GRK2,0%
same,%Inh,GRK3,0%
same,%Inh,GRK4,13%
same,%Inh,GRK7,0%
same,%Inh,GSK3A,10%
same,%Inh,GSK3B; [1],0%
same,%Inh,HASPIN,0%
same,%Inh,HCK,4%
same,%Inh,HIPK1,9%
same,%Inh,HIPK2,0%
CCC(=O)c1c(-c2ccccc2)c2cc(Cl)ccc2c(=O)n1Cc1cc(S(C)(=O)=O)n(CC(F)F)n1,%Inh,FGR,0%
same,%Inh,FLT1,0%
same,%Inh,FLT3-autoinhibited,0%
same,%Inh,FLT3,0%
same,%Inh,FLT4,0%
same,%Inh,FRK,0%
same,%Inh,FYN,0%
same,%Inh,GAK,0%
same,%Inh,"GCN2(Kin.Dom.2,S808G)",0%
same,%Inh,GRK1,12%
same,%Inh,GRK2,0%
same,%Inh,GRK3,0%
same,%Inh,GRK4,4%
same,%Inh,GRK7,0%
same,%Inh,GSK3A,0%
same,%Inh,GSK3B; [1],0%
same,%Inh,HASPIN,26%
same,%Inh,HCK,0%
same,%Inh,HIPK1,25%
same,%Inh,HIPK2,0%
Cc1ccc(Oc2ccc(Nc3ncnc4cc[nH]c34)cc2C)cn1,%Inh,FGR,29%
same,%Inh,FLT1,92.5%
same,%Inh,FLT3-autoinhibited,23%
same,%Inh,FLT3,3%
same,%Inh,FLT4,0%
same,%Inh,FRK,12%
same,%Inh,FYN,0%
same,%Inh,GAK,10%
same,%Inh,"GCN2(Kin.Dom.2,S808G)",0%
same,%Inh,GRK1,9%
same,%Inh,GRK2,0%
same,%Inh,GRK3,28%
same,%Inh,GRK4,0%
same,%Inh,GRK7,44%
same,%Inh,GSK3A,0%
same,%Inh,GSK3B; [1],0%
same,%Inh,HASPIN,8%
same,%Inh,HCK,16%
same,%Inh,HIPK1,20%
same,%Inh,HIPK2,11%
COc1ccc(-c2cc3c(C)nc(N)nc3n([C@H]3CC[C@H](O)CC3)c2=O)cn1,%Inh,FGR,0%
same,%Inh,FLT1,0%
same,%Inh,FLT3-autoinhibited,0%
same,%Inh,FLT3,0%
same,%Inh,FLT4,0%
same,%Inh,FRK,0%
same,%Inh,FYN,0%
same,%Inh,GAK,0%
same,%Inh,"GCN2(Kin.Dom.2,S808G)",0%
same,%Inh,GRK1,0%
same,%Inh,GRK2,0%
same,%Inh,GRK3,14%
same,%Inh,GRK4,0%
same,%Inh,GRK7,1%
same,%Inh,GSK3A,0%
same,%Inh,GSK3B; [1],0%
same,%Inh,HASPIN,0%
same,%Inh,HCK,0%
same,%Inh,HIPK1,0%
same,%Inh,HIPK2,0%
Nc1nc(N)c2nc(-c3ccccc3)[nH]c2n1 [SKF-12778],%Inh,FGR,30%
same,%Inh,FLT1,18%
same,%Inh,FLT3-autoinhibited,7%
same,%Inh,FLT3,8%
same,%Inh,FLT4,22%
same,%Inh,FRK,8%
same,%Inh,FYN,0%
same,%Inh,GAK,30%
same,%Inh,"GCN2(Kin.Dom.2,S808G)",23%
same,%Inh,GRK1,5%
same,%Inh,GRK2,13%
same,%Inh,GRK3,9%
same,%Inh,GRK4,18%
same,%Inh,GRK7,4%
same,%Inh,GSK3A,0%
same,%Inh,GSK3B; [1],0%
same,%Inh,HASPIN,0%
same,%Inh,HCK,3%
same,%Inh,HIPK1,5%
same,%Inh,HIPK2,11%
